From PubChem BioAssay (NCATS)
Records with an inconclusive call do not appear. The source made the active and inactive calls. Unless noted, the call rests on the fitted dose curve; in most records, active means well fitted curve in either direction with a large enough effect (not every such curve was filed as active); inconclusive means small, poorly fitted or top-dose-only effect, or another doubt; inactive means flat fitted curve, though single readings scatter.

Legend:
[1] = target: Lysosomal acid glucosylceramidase (Homo sapiens) (UniProt P04062); assay: Glucocerebrosidase-p2 (AID 348; in the data active means potency below about 10 µM; further: potency means the concentration at half of the fitted maximal effect); conditions: purified GBA, blue fluorogenic substrate, 40 min
Outline: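 Compounds titrated from 0.6 nM upwards against 0.2 nM enzyme in pH 5.9 citric acid/KH2PO4, taurocholate, tween-20; blue fluorogenic substrate 80 uM, 40 min room temperature, stopped and read Ex 365/Em 440 for AC50.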

[2] = AP1 Signaling Pathway (AID 357); conditions: ME-180 AP-1-bla reporter, EGF-induced, beta-lactamase ratio, 5 h; at 7.69 µM (top of the series) unless noted;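 further: ME-180 reporter cells stimulated with EGF at its EC50 level; on the % scale 0 is the no-effect control and ±100 the full control effect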
Outline: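 Titration-series screen for positive or negative modulators of EC50 EGF-induced signaling in ME-180 cells carrying an AP-1-driven beta-lactamase reporter. After 5 hours at 37 degrees Celsius, CCF4 460nm/530nm emission ratio gave %Activity; AC50 values derived.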

[3] = target: Cytochrome P450 1A2 (Homo sapiens) (UniProt P05177); assay: p450-cyp1a2 (AID 410; calls by dose curve; further: potency means the concentration at half of the fitted maximal effect;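 on activity change, negative = inhibition: -100% = full effect of reference inhibitor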); conditions: recombinant CYP1A2, luciferin-ME demethylation, luminescence; series mostly up to 57 µM
Outline: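 Luminescent readout of luciferin formed from Luciferin-ME by human CYP1A2; data normalized against complete inhibition by 57 uM furafylline. Enzyme 20nM, substrate 100uM at Km, 100mM KPO4 buffer, 60 min reaction at room temperature.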

[4] = NFAT Signaling Pathway (AID 444); conditions: Jurkat NFAT-bla M1, carbachol, beta-lactamase ratio, 5 h; at 7.69 µM (top of the series) unless noted;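 further: carbachol stimulus at about its EC50 of 1 µM final; on the % scale 0 is the no-effect control and ±100 the full control effect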
Outline: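 Jurkat cells carrying an NFAT-driven β-lactamase reporter and co-transfected muscarinic M1 receptor were treated with compound plus carbachol (1 uM final, an EC50 level) for 5 h at 37 °C. CCF4 loading followed for 1 h at RT; 460/530 nm ratio gave %activity.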

[5] = Stat Signaling Pathway (AID 446); conditions: ME-180 SIE beta-lactamase reporter, IL-6 stimulated, 5 h; at 7.69 µM (top of the series) unless noted;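 further: ME-180 cervical cancer cells given 40 pM IL-6 alongside compound; SIE-controlled beta-lactamase reporter measured as 460/530 nm FRET emission ratio; on the % scale 0 is the no-effect control and ±100 the full control effect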
Outline: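 ME-180 cells carrying a SIE-driven beta-lactamase reporter are stimulated with 40 pM IL-6 for 5 h at 37C in the presence of compound. The 460/530 nm FRET substrate ratio is read after 2.5 h at RT. Data are normalised to 300 pM IL-6 and to 125 nM JAK inhibitor controls.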

[6] = target: Mitogen-activated protein kinase 10 (Mus musculus) (UniProt Q61831); assay: JNK3 AlphaScreen Assay (AID 530); conditions: JNK3 lysate, c-Jun phosphorylation; series mostly up to 57.1 µM;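 further: kinase came from lysate of stimulated human HepG2 cells; signal reports phosphorylation of biotinylated GST-cJun 1-79 at Ser73 with 10 µM ATP; on the % scale 0 is the no-effect control and ±100 the full control effect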
Outline: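 Inhibitors reduce antibody binding to phosphorylated biotin-cJun, lowering AlphaScreen luminescence. Lysates from HepG2 cells pre-activated by IL-1beta plus TNF-alpha supplied JNK3; compounds were titrated.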

[7] = target: 3',5'-cyclic-AMP phosphodiesterase 4B (Homo sapiens) (UniProt Q07343); assay: qHTS Assay for Inhibitors of PDE-IV (AID 607; active means well fitted activation curve with a large enough effect in the main read-out, with a control signal flat, not every such curve was filed as active; further: % of control where 0% means no effect); conditions: HEK293 ACTOne CNG channel cells, membrane potential fluorescence; series mostly up to 22.9 µM
Outline: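 HEK293 ACTOne cells with CNG channel (1000/well), endogenous PDE4; membrane potential dye, compounds up to 22.9 uM final. Fluorescence Ex 535/Em 590; RO 20-1724 (100 uM final) as reference.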

[8] = target: Cytochrome P450 3A4 (Homo sapiens) (UniProt P08684); assay: qHTS Assay for Inhibitors and Substrates of Cytochrome P450 3A4 (AID 884; active means well fitted curve in the direction sought with a large enough effect; an effect the other way counts as inactive or inconclusive; further: nearly all actives have a fitted effect of over 50% in size; further: potency means the concentration at half of the fitted maximal effect); conditions: recombinant CYP3A4, Luciferin-PPXE luminescence; series mostly up to 57.1 µM
Outline: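 20 nM human CYP3A4 with 25 uM Luciferin-PPXE (at KM) in 200 mM KPO4, preincubated 10 min with compound; NADPH regeneration started a 60 min RT reaction. Luciferin detected by luminescence, normalized to 57 uM ketoconazole as full inhibition.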

[9] = target: Cytochrome P450 3A4 (Homo sapiens) (UniProt P08684); assay: qHTS Assay for Activators of Cytochrome P450 3A4 (AID 885; active means well fitted curve in the direction sought with a large enough effect; an effect the other way counts as inactive or inconclusive; further: nearly all actives have a fitted effect of over 65% in size; further: potency means the concentration at half of the fitted maximal effect); conditions: recombinant CYP3A4, Luciferin-PPXE luminescence, 60 min; series mostly up to 57.1 µM
Outline: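 Human CYP3A4 (20 nM) with Luciferin-PPXE at 25 uM (its KM) in 200 mM KPO4; 10 min compound preincubation, then NADPH regeneration and 60 min reaction at RT. Luciferin read by luminescence; normalized to 57 uM ketoconazole full inhibition.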

[10] = qHTS Assay for Lipid Storage Modulators (AID 1519; calls by dose curve); conditions: Drosophila S3 cells, BODIPY lipid droplet/cell ratio, laser cytometry, cells loaded with oleic acid; for activity change, negative = inhibition: at 57.5 µM (top of the series)
Outline: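 Cells seeded at 5,000 per well were treated with compounds over a concentration series and loaded with oleic acid (400 uM, as added). Lipid droplet fluorescence (488 nm excitation, 500-530 nm channel) was read by laser-scanning cytometry and normalized to 20 uM Triacsin C.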

[11] = Primary qHTS for small molecule stabilizers of the endoplasmic reticulum resident proteome: Secreted ER Calcium Modulated Protein (SERCaMP) assay (AID 1508630; active means well fitted curve in the direction sought with a large enough effect; an effect the other way counts as inactive or inconclusive; further: on the % scale 0 is the no-effect control and ±100 the full control effect); conditions: SH-SY5Y GLuc-SERCaMP (Gaussia luciferase released on ER calcium loss) secretion, thapsigargin, luminescence; series mostly up to 38.4 µM
Outline: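 GLuc-SERCaMP-expressing SH-SY5Y cells, pretreated 16 h with compound, are challenged with thapsigargin to empty ER calcium stores; after 4 h, coelenterazine is added directly to the medium and luminescence is imaged.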

[12] = target: Glucocorticoid receptor (Homo sapiens) (UniProt P04150); assay: GR-GFP Redistribution (AID 450;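 active means compounds whose dose series gives a full or clear partial fitted curve of increased nuclear translocation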; further: potency means the concentration at half of the fitted maximal effect); conditions: U2OS GR-GFP nuclear translocation, laser cytometry, 2 h
[13] = target: Glucocorticoid receptor (Homo sapiens) (UniProt P04150); assay: GR-EFC Redistribution (AID 451; calls by dose curve; further: potency means the concentration at half of the fitted maximal effect); conditions: CHO-K1 GR-EFC translocation, beta-gal luminescence, 2 h
Outline: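 CHO-K1 cells stably expressing nuclear-localized β-gal enzyme acceptor and GR fused C-terminally to the enzyme donor fragment; ligand-driven nuclear translocation restores β-gal by complementation. Compounds titrated up to 46 uM final, 2 h at 37 °C; luminescence read.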

[14] = Confirmation and Secondary Assay for Modulators of Hemoglobin Beta Chain Splicing at IVS2 654 locus (AID 910; active means well fitted curve in the direction sought with a large enough effect; an effect the other way counts as inactive or inconclusive;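 further: per-well total GFP intensity by laser scanning cytometry after 2-day treatment; % of control where 0% means no effect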); conditions: HeLa EGFP-654 splicing reporter, GFP fluorescence, 48 h; series mostly up to 38.3 µM
Outline: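 HeLa cells stably carrying EGFP interrupted by mutant beta-globin IVS2-654 intron (CMV-driven) were treated with compound for 2 days at 37C; corrected splicing was scored as total peak GFP intensity per well (488 nm excitation, 500-520 nm emission).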

[15] = target: Ubiquitin carboxyl-terminal hydrolase 1 (Homo sapiens) (UniProt O94782); assay: Inhibitors of USP1/UAF1: Pilot qHTS (AID 504865; active means well fitted curve in the direction sought with a large enough effect; an effect the other way counts as inactive or inconclusive;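 further: rhodamine fluorescence freed from ubiquitin-rhodamine substrate followed over time; top concentration of the series differs between compounds; on the % scale 0 is the no-effect control and ±100 the full control effect; nearly all actives have a fitted effect of over 35% in size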); conditions: purified USP1/UAF1, Ub-rhodamine cleavage fluorescence; series mostly up to 54.9 µM
Outline: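 Enzyme-free wells gave the negative control, while test wells held 1nM USP1/UAF1 preincubated with compound for 15 min at room temperature. Ub-Rho at 150nM final started the reaction, and fluorescence at 480/540 nm was recorded kinetically.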

[16] = measured here: cell count channel max response
[17] = measured here: lipid channel max response

Sequence of Cytochrome P450 1A2 (Homo sapiens) (P05177 whole entry, looked up): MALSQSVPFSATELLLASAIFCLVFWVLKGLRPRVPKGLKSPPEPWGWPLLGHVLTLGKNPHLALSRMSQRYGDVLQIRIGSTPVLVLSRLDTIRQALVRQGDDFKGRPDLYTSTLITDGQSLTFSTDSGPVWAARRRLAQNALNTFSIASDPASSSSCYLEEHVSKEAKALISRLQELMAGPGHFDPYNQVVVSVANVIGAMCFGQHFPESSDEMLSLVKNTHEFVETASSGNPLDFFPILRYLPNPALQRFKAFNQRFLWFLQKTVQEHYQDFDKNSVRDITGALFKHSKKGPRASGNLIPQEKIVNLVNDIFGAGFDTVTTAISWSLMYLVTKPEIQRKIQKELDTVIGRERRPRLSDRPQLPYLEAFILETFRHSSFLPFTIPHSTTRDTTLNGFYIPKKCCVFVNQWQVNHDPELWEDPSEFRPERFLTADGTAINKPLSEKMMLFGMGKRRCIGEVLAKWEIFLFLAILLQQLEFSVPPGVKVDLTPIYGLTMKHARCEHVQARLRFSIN
Sequence of Cytochrome P450 3A4 (Homo sapiens) (P08684 whole entry, looked up): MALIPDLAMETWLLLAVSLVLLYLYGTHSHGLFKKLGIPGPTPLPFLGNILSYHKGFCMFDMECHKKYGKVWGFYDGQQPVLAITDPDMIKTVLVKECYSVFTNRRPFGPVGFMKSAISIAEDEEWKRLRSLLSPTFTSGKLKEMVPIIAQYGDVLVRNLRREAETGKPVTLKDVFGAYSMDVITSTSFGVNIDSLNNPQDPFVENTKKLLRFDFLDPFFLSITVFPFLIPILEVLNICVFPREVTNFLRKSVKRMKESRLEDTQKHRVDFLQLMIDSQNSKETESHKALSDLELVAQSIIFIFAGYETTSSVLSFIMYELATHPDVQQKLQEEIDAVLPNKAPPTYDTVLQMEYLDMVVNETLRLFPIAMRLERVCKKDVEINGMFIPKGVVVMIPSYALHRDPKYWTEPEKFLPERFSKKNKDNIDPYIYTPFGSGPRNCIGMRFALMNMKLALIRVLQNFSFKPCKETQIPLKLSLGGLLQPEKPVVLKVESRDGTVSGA
Sequence of 3',5'-cyclic-AMP phosphodiesterase 4B (Homo sapiens) (Q07343 whole entry, looked up): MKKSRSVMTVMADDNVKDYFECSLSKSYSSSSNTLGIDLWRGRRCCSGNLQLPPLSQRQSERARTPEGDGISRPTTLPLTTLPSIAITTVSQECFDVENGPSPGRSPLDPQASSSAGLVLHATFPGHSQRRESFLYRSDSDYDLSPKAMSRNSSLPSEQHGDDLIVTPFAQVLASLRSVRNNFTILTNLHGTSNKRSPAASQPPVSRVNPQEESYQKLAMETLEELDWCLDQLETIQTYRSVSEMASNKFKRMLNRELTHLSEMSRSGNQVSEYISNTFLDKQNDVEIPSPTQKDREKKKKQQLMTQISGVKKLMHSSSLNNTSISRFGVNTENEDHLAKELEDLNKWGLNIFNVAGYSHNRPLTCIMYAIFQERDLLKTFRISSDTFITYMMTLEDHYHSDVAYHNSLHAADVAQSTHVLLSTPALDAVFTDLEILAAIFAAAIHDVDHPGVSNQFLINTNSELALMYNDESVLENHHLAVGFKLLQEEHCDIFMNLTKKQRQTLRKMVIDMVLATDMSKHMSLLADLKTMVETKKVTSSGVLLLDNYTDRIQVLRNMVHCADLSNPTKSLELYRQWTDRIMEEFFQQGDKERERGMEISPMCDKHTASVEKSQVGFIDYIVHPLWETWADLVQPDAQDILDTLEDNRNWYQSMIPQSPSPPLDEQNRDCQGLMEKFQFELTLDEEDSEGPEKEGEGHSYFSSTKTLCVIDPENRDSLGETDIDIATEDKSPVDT
Sequence of Lysosomal acid glucosylceramidase (Homo sapiens) (P04062 whole entry, looked up): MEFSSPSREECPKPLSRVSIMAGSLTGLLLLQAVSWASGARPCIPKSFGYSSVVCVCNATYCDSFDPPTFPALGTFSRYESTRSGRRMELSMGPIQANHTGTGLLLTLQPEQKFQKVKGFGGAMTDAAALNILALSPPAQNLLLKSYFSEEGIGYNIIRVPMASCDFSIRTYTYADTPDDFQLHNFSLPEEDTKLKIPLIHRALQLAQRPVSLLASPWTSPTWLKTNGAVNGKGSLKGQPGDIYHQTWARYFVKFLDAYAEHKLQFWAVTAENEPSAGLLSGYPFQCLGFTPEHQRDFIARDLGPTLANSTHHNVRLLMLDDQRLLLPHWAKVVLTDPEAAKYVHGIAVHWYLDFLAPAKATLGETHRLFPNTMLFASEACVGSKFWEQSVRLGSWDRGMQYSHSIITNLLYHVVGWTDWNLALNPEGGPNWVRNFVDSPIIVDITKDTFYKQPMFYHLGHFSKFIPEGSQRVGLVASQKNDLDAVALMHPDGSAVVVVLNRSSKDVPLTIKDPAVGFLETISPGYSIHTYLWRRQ
Sequence of Glucocorticoid receptor (Homo sapiens) (P04150 whole entry, looked up, the tested form may be a part): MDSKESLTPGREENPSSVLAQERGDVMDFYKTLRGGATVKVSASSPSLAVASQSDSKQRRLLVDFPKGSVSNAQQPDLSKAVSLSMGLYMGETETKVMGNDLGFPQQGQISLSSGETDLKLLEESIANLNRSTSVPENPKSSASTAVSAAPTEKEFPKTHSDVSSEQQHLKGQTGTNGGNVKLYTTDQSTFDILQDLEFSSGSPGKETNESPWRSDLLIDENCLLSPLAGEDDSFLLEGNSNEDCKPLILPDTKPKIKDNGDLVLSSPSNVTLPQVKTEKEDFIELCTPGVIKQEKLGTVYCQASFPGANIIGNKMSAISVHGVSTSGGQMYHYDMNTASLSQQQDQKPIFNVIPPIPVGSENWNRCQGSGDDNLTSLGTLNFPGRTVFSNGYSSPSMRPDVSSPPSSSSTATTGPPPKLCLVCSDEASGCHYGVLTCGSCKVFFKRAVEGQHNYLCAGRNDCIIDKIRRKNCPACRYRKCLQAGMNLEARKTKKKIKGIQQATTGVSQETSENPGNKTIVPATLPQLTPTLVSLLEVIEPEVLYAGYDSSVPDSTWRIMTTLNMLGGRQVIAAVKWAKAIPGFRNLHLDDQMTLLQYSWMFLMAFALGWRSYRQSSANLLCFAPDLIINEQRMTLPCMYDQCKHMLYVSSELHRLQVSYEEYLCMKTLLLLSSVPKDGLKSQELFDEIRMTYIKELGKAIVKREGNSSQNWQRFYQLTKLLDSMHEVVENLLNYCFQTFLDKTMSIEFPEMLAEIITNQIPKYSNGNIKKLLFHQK
Sequence of Ubiquitin carboxyl-terminal hydrolase 1 (Homo sapiens) (O94782 whole entry, looked up): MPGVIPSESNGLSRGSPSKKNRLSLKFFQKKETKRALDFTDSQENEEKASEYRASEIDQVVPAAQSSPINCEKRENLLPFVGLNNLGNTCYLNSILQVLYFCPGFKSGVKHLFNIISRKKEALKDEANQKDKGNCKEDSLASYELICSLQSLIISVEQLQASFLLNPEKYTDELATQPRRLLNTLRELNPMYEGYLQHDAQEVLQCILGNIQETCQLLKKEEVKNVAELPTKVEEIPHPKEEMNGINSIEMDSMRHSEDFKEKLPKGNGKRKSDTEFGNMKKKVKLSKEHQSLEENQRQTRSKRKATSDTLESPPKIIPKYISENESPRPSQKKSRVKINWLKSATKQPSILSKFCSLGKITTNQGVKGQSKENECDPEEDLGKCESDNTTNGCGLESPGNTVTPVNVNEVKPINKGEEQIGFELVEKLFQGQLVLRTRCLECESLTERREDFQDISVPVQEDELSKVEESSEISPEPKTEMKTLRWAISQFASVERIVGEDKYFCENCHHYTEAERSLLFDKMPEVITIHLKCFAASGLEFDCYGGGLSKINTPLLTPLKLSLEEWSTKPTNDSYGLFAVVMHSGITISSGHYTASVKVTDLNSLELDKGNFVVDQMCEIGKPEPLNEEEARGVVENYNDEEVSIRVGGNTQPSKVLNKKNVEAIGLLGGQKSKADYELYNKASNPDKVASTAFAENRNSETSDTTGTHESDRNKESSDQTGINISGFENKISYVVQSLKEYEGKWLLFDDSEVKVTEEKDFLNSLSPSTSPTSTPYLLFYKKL

O=C(c1cnccn1)N1CCC[C@@]2(CCN(Cc3cc(C(F)(F)F)cc(C(F)(F)F)c3)C2)C1
active: Potency [8] 7.94 µM
inactive: Potency [1] > 11.4 µM | activity change, negative = inhibition [2] -16.9% | Potency [3] | activity change, negative = inhibition [4] 16.8% | activity, negative = inhibition [5] 2.8% | outcome [6] | Potency [7] | Potency [9] | activity change, negative = inhibition [10] 4.01% | Potency [11]
14.7%: max response [10, 16]
20.7%: max response [10, 17]

CN(C)c1ccc(-c2nc(N(C)Cc3ccco3)c3ccccc3n2)cc1
11.3%: max response [10, 17]
inactive: activity change, negative = inhibition [2] 25.1% | activity, negative = inhibition [5] 26.1% | Potency [12] > 46 µM | Potency [13] > 46 µM | outcome [6] | Potency [7] | Potency [9] | outcome [14] | activity change, negative = inhibition [10] 10.8% | Potency [15] | Potency [11]
0.88%: max response [10, 16]
active: Potency [1] 6.72 µM | Potency [3] 0.631 µM

COCC(=O)N1CCC2(CCCN(Cc3cc(C(F)(F)F)cc(C(F)(F)F)c3)C2)CC1
28.3%: max response [10, 17]
inactive: Potency [1] > 11.4 µM | activity change, negative = inhibition [2] -15.5% | Potency [3] | activity change, negative = inhibition [4] -0.717% | activity, negative = inhibition [5] 3.96% | outcome [6] | Potency [7] | Potency [9] | activity change, negative = inhibition [10] -0.278% | Potency [11]
26.3%: max response [10, 16]

CS(=O)(=O)N1CCC2(CC1)CN(Cc1nccs1)C2
active: Potency [3] 6.31 µM
18.5%: max response [10, 17]
13.6%: max response [10, 16]
inactive: Potency [1] > 11.4 µM | activity change, negative = inhibition [2] -7.04% | activity change, negative = inhibition [4] 11.5% | activity, negative = inhibition [5] 6.32% | Potency [13] > 46 µM | Potency [7] | activity change, negative = inhibition [10] 3.27% | Potency [11]

c1ccc(-c2cccc(N3CC[C@@]4(CCCNC4)C3)c2)cc1
inactive: Potency [1] > 11.4 µM | activity change, negative = inhibition [2] 1.23% | activity change, negative = inhibition [4] 6.24% | activity, negative = inhibition [5] -6.03% | Potency [13] > 46 µM | Potency [7] | Potency [9] | activity change, negative = inhibition [10] 1.77% | Potency [11]
active: Potency [3] 12.6 µM
-22.7%: max response [10, 17]
-28.1%: max response [10, 16]

c1ccc(-c2ccc(N3CC4(CCNCC4)C3)cc2)cc1
-25.6%: max response [10, 17]
-25%: max response [10, 16]
inactive: Potency [1] > 11.4 µM | activity change, negative = inhibition [2] 5.34% | activity change, negative = inhibition [4] 4.74% | activity, negative = inhibition [5] 4.95% | Potency [13] > 46 µM | Potency [7] | Potency [9] | activity change, negative = inhibition [10] -2.41% | Potency [11]
active: Potency [3] 15.8 µM

Cc1cccc(CNc2ncnc3ccc(-c4cccc(C#N)c4)cc23)c1
active: Potency [3] 0.631 µM
inactive: Potency [1] > 11.4 µM | activity change, negative = inhibition [2] -19.4% | activity change, negative = inhibition [4] -25.8% | activity, negative = inhibition [5] -6.66% | Potency [13] > 46 µM | outcome [6] | outcome [14] | activity change, negative = inhibition [10] 0.488% | Potency [11]
-19.2%: max response [10, 17]
-20.2%: max response [10, 16]

COc1ccc(NC(=O)N2CC[C@@]3(CCCN(C(=O)c4ccc(OC)cc4)C3)C2)cc1
26.4%: max response [10, 17]
active: Potency [3] 25.1 µM
22%: max response [10, 16]
inactive: Potency [1] > 11.4 µM | activity change, negative = inhibition [2] 5.18% | activity change, negative = inhibition [4] 10.5% | activity, negative = inhibition [5] 2.5% | outcome [6] | Potency [7] | Potency [9] | activity change, negative = inhibition [10] 3.11% | Potency [11]

O=C(Oc1ccccc1)N1CCC2(CC1)CN(c1ccccc1)C2
-10.5%: max response [10, 16]
active: Potency [3] 15.8 µM | Potency [9] 15.8 µM
inactive: Potency [1] > 11.4 µM | activity change, negative = inhibition [2] 3.75% | activity change, negative = inhibition [4] -1.1% | activity, negative = inhibition [5] -0.517% | Potency [13] > 46 µM | Potency [7] | Potency [8] | activity change, negative = inhibition [10] 1.33% | Potency [11]
-7.26%: max response [10, 17]

COc1cccc(Cn2c(=O)cnc3cnc(Oc4ccccc4)nc32)c1
3.98%: max response [10, 16]
3.52%: max response [10, 17]
inactive: Potency [1] > 11.4 µM | activity change, negative = inhibition [2] -13.9% | activity change, negative = inhibition [4] -0.253% | activity, negative = inhibition [5] -14.7% | Potency [12] > 9.22 µM | Potency [13] > 46 µM | outcome [6] | activity change, negative = inhibition [10] -0.165% | Potency [15] | Potency [11]

COCC(=O)N1CCC[C@@]2(CCN(Cc3ccccc3)C2)C1
6.62%: max response [10, 16]
inactive: Potency [1] > 11.4 µM | activity change, negative = inhibition [2] -0.884% | Potency [3] | activity change, negative = inhibition [4] 19.9% | activity, negative = inhibition [5] 7.86% | outcome [6] | Potency [7] | Potency [9] | activity change, negative = inhibition [10] 4% | Potency [11]
13.4%: max response [10, 17]

N#Cc1cccc(NC(=O)N2CCC3(CC2)CCN(C(=O)c2ccco2)CC3)c1
inactive: Potency [1] > 11.4 µM | activity change, negative = inhibition [2] -7.83% | Potency [3] | activity change, negative = inhibition [4] -8.92% | activity, negative = inhibition [5] 4.51% | Potency [13] > 46 µM | Potency [7] | Potency [8] | activity change, negative = inhibition [10] 6.33% | Potency [11]
18.9%: max response [10, 17]
10.3%: max response [10, 16]

CS(=O)(=O)N1CCC2(CC1)CN(c1cccc(-c3ccccc3)c1)C2
-11.7%: max response [10, 16]
inactive: Potency [1] > 11.4 µM | activity change, negative = inhibition [2] 6.38% | activity change, negative = inhibition [4] 9.12% | activity, negative = inhibition [5] -14.9% | Potency [13] > 46 µM | Potency [7] | activity change, negative = inhibition [10] -16.1% | Potency [11]
active: Potency [3] 5.01 µM
-21%: max response [10, 17]

Cc1nc2cnc(N(C)C)nc2n(Cc2ccc(F)cc2)c1=O
15%: max response [10, 16]
active: Potency [3] 2 µM | Potency [8] 0.0251 µM
inactive: Potency [1] > 11.4 µM | activity change, negative = inhibition [2] 3.79% | activity change, negative = inhibition [4] 1.01% | Potency [12] > 9.22 µM | Potency [13] > 46 µM | outcome [6] | Potency [9] | activity change, negative = inhibition [10] 5.88% | Potency [11]
21.5%: max response [10, 17]
